Results published in PubChem BioAssay AID1159580 (chemical genetic matrix, 2015).
“And” between values parts separate entries of the source, which are not always exact repeats. Equal values may be shown once. Out of some 5,500 compounds screened, about 2,000 (36%) were called active. Inconclusive results (about 18%) are left out. Rule as the data show it: active = normalized growth mostly below about 0.91 (no sharp cut-off); inconclusive = no clear call, values can overlap the other calls; inactive = mostly above about 0.92. This is one part of the list.

Experiment: chemical genetic growth profiling, strain panel (AID 1159580);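 also: tested at 20 µM; growth read once vehicle control cultures reached saturation at 30 °C; 1 = growth at the plate median or of vehicle wells; lower values mean less growth of the strain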
Settings: S. cerevisiae deletion strains, growth OD

Measured: normalized growth

CCCCN(CCCC)CCCOC(=O)c1ccc(N)cc1
inactive: locus YAL013W, strain DEP1, stronger effect = lower value 1 | locus YAL021C, strain ccr4, stronger effect = lower value 0.992 | locus YAL026C, strain drs2, stronger effect = lower value 0.991 | locus YAL030W, strain snc1, stronger effect = lower value 0.996 | locus YBL061C, strain skt5, stronger effect = lower value 0.986 | locus YBR009C, strain hhf1, stronger effect = lower value 0.998 | locus YBR021W, strain FUR4, stronger effect = lower value 1.07 | locus YBR023C, strain chs3, stronger effect = lower value 0.99 | locus YBR171W, strain sec66, stronger effect = lower value 0.986 | locus YBR229C, strain ROT2, stronger effect = lower value 0.998 | locus YBR231C, strain swc5, stronger effect = lower value 1 | locus YBR279W, strain paf1, stronger effect = lower value 0.994 | locus YCL011C, strain gbp2, stronger effect = lower value 0.985 | locus YCL016C, strain dcc1, stronger effect = lower value 0.99 | locus YCL029C, strain bik1, stronger effect = lower value 0.982 | locus YCL061C, strain MRC1, stronger effect = lower value 0.987 | locus YCL069W, strain vba3, stronger effect = lower value 0.991 | locus YCR088W, strain abp1, stronger effect = lower value 0.985 | locus YDL005C, strain med2, stronger effect = lower value 0.994 | locus YDL035C, strain GPR1, stronger effect = lower value 0.998 | locus YDL040C, strain nat1, stronger effect = lower value 0.99 | locus YDL074C, strain BRE1, stronger effect = lower value 0.977 | locus YDL101C, strain DUN1, stronger effect = lower value 0.979 | locus YDL134C, strain PPH21, stronger effect = lower value 1 | locus YDL185W, strain tfp1, stronger effect = lower value 0.968 | locus YDL192W, strain arf1, stronger effect = lower value 0.994 | locus YDR001C, strain nth1, stronger effect = lower value 0.992 | locus YDR069C, strain doa4, stronger effect = lower value 0.99 | locus YDR101C, strain arx1, stronger effect = lower value 0.986 | locus YDR137W, strain rgp1, stronger effect = lower value 0.879 | locus YDR150W, strain NUM1, stronger effect = lower value 0.995 | locus YDR159W, strain sac3, stronger effect = lower value 0.989 | locus YDR162C, strain NBP2, stronger effect = lower value 0.984 | locus YDR195W, strain ref2 0.99 | locus YDR297W, strain sur2, stronger effect = lower value 0.993 | locus YDR318W, strain mcm21, stronger effect = lower value 0.992 | locus YDR334W, strain swr1, stronger effect = lower value 0.983 | locus YDR335W, strain msn5, stronger effect = lower value 0.989 | locus YDR388W, stronger effect = lower value 0.989 | locus YDR392W, strain spt3, stronger effect = lower value 0.983 | locus YDR502C, strain sam2, stronger effect = lower value 1.01 | locus YEL003W, strain gim4, stronger effect = lower value 0.986 | locus YEL037C, strain rad23, stronger effect = lower value 0.991 | locus YEL061C, strain CIN8 (second series), stronger effect = lower value 0.981 | locus YEL061C, strain CIN8, stronger effect = lower value 0.998 | locus YER015W, strain faa2, stronger effect = lower value 0.991 | locus YER016W, strain bim1, stronger effect = lower value 0.991 | locus YER110C, stronger effect = lower value 0.989 | locus YER111C, strain swi4, stronger effect = lower value 1 | locus YER155C, strain BEM2 (second series), stronger effect = lower value 0.984 | locus YER155C, strain BEM2, stronger effect = lower value 1 | locus YER167W, strain BCK2, stronger effect = lower value 0.995 | locus YFR010W, strain ubp6, stronger effect = lower value 0.99 | locus YGL078C, strain dbp3, stronger effect = lower value 0.992 | locus YGL086W, strain mad1, stronger effect = lower value 0.994 | locus YGL167C, strain pmr1, stronger effect = lower value 0.991 | locus YGL173C, strain kem1, stronger effect = lower value 0.983 | locus YGL227W, strain vid30, stronger effect = lower value 0.983 | locus YGL240W, strain doc1, stronger effect = lower value 1 | locus YGL248W, strain PDE1, stronger effect = lower value 1 | locus YGL253W, strain hxk2, stronger effect = lower value 0.991 | locus YGR078C, strain PAC10, stronger effect = lower value 0.97 | locus YGR135W, strain pre9, stronger effect = lower value 0.994 | locus YGR229C, strain SMI1, stronger effect = lower value 0.961 | locus YGR252W, strain gcn5, stronger effect = lower value 1.16 | locus YHR013C, strain ard1, stronger effect = lower value 0.961 | locus YHR027C, strain rpn1, stronger effect = lower value 0.991 | locus YHR030C, strain SLT2, stronger effect = lower value 0.965 | locus YHR079C, strain IRE1 (second series), stronger effect = lower value 0.977 | locus YHR079C, strain IRE1, stronger effect = lower value 0.973 | locus YHR094C, strain hxt1, stronger effect = lower value 0.985 | locus YHR129C, strain ARP1, stronger effect = lower value 0.989 | locus YHR142W, strain chs7, stronger effect = lower value 0.992 | locus YHR200W, strain rpn10, stronger effect = lower value 0.996 | locus YIL066C, strain RNR3, stronger effect = lower value 0.991 | locus YIL073C, strain SPO22, stronger effect = lower value 0.937 | locus YIL125W, strain kgd1, stronger effect = lower value 0.987 | locus YIR030C, strain dcg1, stronger effect = lower value 0.997 | locus YJL092W, strain hpr5, stronger effect = lower value 0.986 | locus YJL095W, strain BCK1 (second series), stronger effect = lower value 0.993 | locus YJL095W, strain BCK1, stronger effect = lower value 0.967 and 0.982 | locus YJL115W, strain asf1, stronger effect = lower value 0.993 | locus YJL129C, strain trk1, stronger effect = lower value 1 | locus YJL134W, strain LCB3, stronger effect = lower value 0.993 | locus YJL154C, strain vps35, stronger effect = lower value 0.987 | locus YJL164C, strain tpk1, stronger effect = lower value 0.964 | locus YJL166W, strain qcr8, stronger effect = lower value 0.996 | locus YJL168C, strain set2, stronger effect = lower value 0.988 | locus YJL187C, strain SWE1 (second series), stronger effect = lower value 0.962 | locus YJL187C, strain SWE1, stronger effect = lower value 0.992 | locus YJR043C, strain POL32, stronger effect = lower value 0.993 | locus YJR066W, strain TOR1, stronger effect = lower value 0.95
